Test results taken from the supplement of paper PMC10338343.
± gives the standard deviation.

The sequences below were run on MILI (PIWIL2) piRISC loaded with piRNA #1 (26 nt) (assay: pre-steady-state target cleavage rate (min^-1); guide: piRNA #1 5'p-UGAGGUAGUAGGUUGUAUAGUAUCCA; MIWI and MILI are mouse PIWI proteins and EfPiwi is from a freshwater sponge; tags in brackets are library labels; higher = faster piRNA-guided slicing of the target). Conditions: auxiliary factor: 500 nM mouse GTSF1.
Method in brief: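 Cleave-'n-Seq: 1 nM active affinity-purified piRISC with one synthetic guide and 0.1 nM transcribed, DNA-blocked target RNA library were mixed, with or without 500 nM GTSF1 partner protein, in HEPES–potassium acetate buffer at 33 °C for 0–8 or 0–960 min. Uncleaved targets were sequenced and normalised to depth and to weakly complementary targets, three trials were pooled, and k3 was capped at 0.0001 min^-1. The pre-steady-state cleavage rate was fitted […].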

Sequence	pre-steady-state target cleavage rate
GGAGACCUAUCUAUACAACCAACUUCCUCA	0.00361 ± 0.0027
GGAGUGGAUACUAUUGUACCUACUACCUCA	0.115 ± 0.0083
GGAGACCUAUCUUUACAACCUACUAGCUCA	0.0374 ± 0.0091
GGAGACCUAUCUAUACAUCCUUCUACCUCA	0.0137 ± 0.0039
GGAGACCUAACUAUAGUACCUACUACCUCA	0.122 ± 0.022
GGAGAGGAUACUUAACAACCUACUACCUCA	0.163 ± 0.013
GGAGAGGAUACUAUACAAGGAACUACCUCA	0.00442 ± 0.002
GGAGACCUUUCUAUACAACGUACUACCUCA	0.013 ± 0.003
GGAGACCUAUGAAAACAACCUACUACCUCA	0.0037 ± 0.0033
GGAGACCUAUCUAUAGAACCUACUACCACA	0.0472 ± 0.0098
GGAGACCUAUGAUAUGUUGGUACUACCUCA [g2:g10:cont:t1A]	< 0.0001
GGAGACCUAUGAUAUGUUCCUACAAGCUCA	< 0.0001
GGAGUGGAUACUAUAAACCUACUACCUCA	0.0206 ± 0.0043
GGAGACCUAUGAUAACAACCUACUACACUCA	0.00558 ± 0.0031
GGAGACCUAUCUAUACAACCUAGUACCACA	0.00922 ± 0.0045
GGAGACCUAUCUAUACAACCUAUCUACCUCA	0.0483 ± 0.0065
GGAGACCUAUGAUAUGAACGCUACUACCUCA	< 0.0001
GGAGACCAUACUAUACAAGCAACUACCUCA	0.00864 ± 0.003
GGAGACCUAUCUAUACAACCUACUAACCUCA	0.143 ± 0.014
GGAGACCUAUGUAUACAACCUACUACUCA	0.063 ± 0.013

Sequence	pre-steady-state target cleavage rate
GGAGACCUAUGAAUACAACCUACUAACCUCA	0.0105 ± 0.0027
GGAGUGGAUACUUUACAACCUACUACCACA	0.0946 ± 0.011
GGAGUGGAAUGUAUACAACCUACUACCUCA	0.0864 ± 0.0076
GGAGACCUAACUUAACAACCUACUACCUCA	0.0309 ± 0.012
GGAGACCUAUGAUAUGUACCUACAAGCUCA	< 0.0001
GGAGACCUAUCUAUUCAACCUACUACCUCA	0.108 ± 0.015
GGAGACCUAUCAAUUCAACCUACUACCUCA	0.00721 ± 0.0029
GGAGACCUAUGAAUACAACCUACUACCUAA	0.00505 ± 0.0032
GGAGACCUAUGAUAUGAUCCUACUACCACA	< 0.0001
GGAGACCUAACUUUUCAACCUACUACCUCA	0.0456 ± 0.014
GGAGACCUAUGAUUACAACGUACAACCUCA	0.00532 ± 0.0027
GGAGACCUAUCUAAAGAACCUACUACCUCA	0.0183 ± 0.0054
GGAGACCAUACUAUACAUCCUUCUACCUCA	0.042 ± 0.0097
GGAGACCUAUGUUUACUACCUACUACCUCA	0.00553 ± 0.0021
GGAGUGCAUACUAUAGAACCUACUACCUCA	0.177 ± 0.013
GGAGACCUAUGAUAUGUUGCUUGAACCUCA	< 0.0001
GGAGACCUAUCUAUACAACUUACUACCUCA	0.0156 ± 0.0023
GGAGACGAUACUAUACAACCUACAACCUCA	0.142 ± 0.019
GGAGACCUAACUAUACUACCUACUUCCUCA	0.0587 ± 0.013
GGAGACCUAUCUAUACAACCUAAUACCUCA	0.0234 ± 0.0057
